# Assay results taken from PubChem BioAssay AID1159580 (chemical genetic matrix, 2015).
# Hit rate of the full screen: of about 5,500 compounds, about 2,000 (36%) were called active. Another 18% or so got no clear call; they are omitted. The list shows a part of the results. Unmarked numbers belong to inactive results. No stated cut-off is given here; in the data, active means normalized growth mostly below about 0.91 (no sharp cut-off); inconclusive means no clear call, values can overlap the other calls; inactive means mostly above about 0.92.
# Assay: chemical genetic growth profiling, strain panel (AID 1159580);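 further: tested at 20 µM; growth read once vehicle control cultures reached saturation at 30 °C; 1 = growth at the plate median or of vehicle wells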
# Conditions: S. cerevisiae deletion strains, growth OD
compound,measurement,setting,value
CC(C)(C)c1ccc(C(=O)Nc2ccc(C(F)(F)F)cc2)s1,normalized growth,"locus YAR019C, strain CDC15, stronger effect = lower value",0.985
same,normalized growth,"locus YBL105C, strain PKC1, stronger effect = lower value",0.991
same,normalized growth,"locus YBR135W, strain CKS1, stronger effect = lower value",0.994
same,normalized growth,"locus YBR136W, strain MEC1, stronger effect = lower value",0.972
same,normalized growth,"locus YBR160W, strain CDC28, stronger effect = lower value",0.984
same,normalized growth,"locus YDL017W, strain CDC7, stronger effect = lower value",0.997
same,normalized growth,"locus YDL028C, strain MPS1, stronger effect = lower value",0.967
same,normalized growth,"locus YDL101C, strain DUN1, stronger effect = lower value",1.01
same,normalized growth,"locus YDL108W, strain KIN28, stronger effect = lower value",0.972
same,normalized growth,"locus YDL132W, strain cdc53, stronger effect = lower value",0.988
same,normalized growth,"locus YDL214C, strain PRR2, stronger effect = lower value",0.952
same,normalized growth,"locus YDR052C, strain DBF4, stronger effect = lower value",0.996
same,normalized growth,"locus YDR054C, strain cdc34, stronger effect = lower value",0.989
same,normalized growth,"locus YDR226W, strain ADK1, stronger effect = lower value",0.976
same,normalized growth,"locus YDR477W, strain SNF1, stronger effect = lower value",0.952
same,normalized growth,"locus YER123W, strain YCK3, stronger effect = lower value",0.968
same,normalized growth,"locus YER133W, strain GLC7, stronger effect = lower value",0.977
same,normalized growth,"locus YFL009W, strain cdc4, stronger effect = lower value",0.976
same,normalized growth,"locus YFL029C, strain CAK1, stronger effect = lower value",0.987
same,normalized growth,"locus YFR003C, strain YPI1, stronger effect = lower value",0.999
same,normalized growth,"locus YFR019W, strain FAB1, stronger effect = lower value",0.972
same,normalized growth,"locus YFR028C, strain CDC14, stronger effect = lower value",0.985
same,normalized growth,"locus YGR040W, strain KSS1, stronger effect = lower value",0.954
same,normalized growth,"locus YGR052W, strain FMP48, stronger effect = lower value",1
same,normalized growth,"locus YGR092W, strain DBF2, stronger effect = lower value",0.966
same,normalized growth,"locus YHR030C, strain SLT2, stronger effect = lower value",0.821 (active)
same,normalized growth,"locus YHR079C, strain IRE1, stronger effect = lower value",0.963
same,normalized growth,"locus YHR082C, strain KSP1, stronger effect = lower value",0.991
same,normalized growth,"locus YHR205W, strain SCH9, stronger effect = lower value",0.92
same,normalized growth,"locus YIL147C, strain SLN1, stronger effect = lower value",0.989
same,normalized growth,"locus YJL095W, strain BCK1, stronger effect = lower value",0.957
same,normalized growth,"locus YJL128C, strain PBS2, stronger effect = lower value",0.943
same,normalized growth,"locus YJL157C, strain FAR1, stronger effect = lower value",0.976
same,normalized growth,"locus YJR016C, strain ILV3, stronger effect = lower value",0.996
same,normalized growth,"locus YJR066W, strain TOR1 (second series), stronger effect = lower value",0.967
same,normalized growth,"locus YJR066W, strain TOR1, stronger effect = lower value",0.929
same,normalized growth,"locus YKL048C, strain ELM1, stronger effect = lower value",0.988
same,normalized growth,"locus YKL067W, strain YNK1, stronger effect = lower value",0.944
same,normalized growth,"locus YKL101W, strain HSL1, stronger effect = lower value",0.935
same,normalized growth,"locus YKL193C, strain SDS22, stronger effect = lower value",0.986
same,normalized growth,"locus YKL203C, strain TOR2, stronger effect = lower value",1.05
same,normalized growth,"locus YLR113W, strain HOG1, stronger effect = lower value",0.863
same,normalized growth,"locus YLR133W, strain CKI1, stronger effect = lower value",0.971
same,normalized growth,"locus YLR403W, strain SFP1, stronger effect = lower value",0.974
same,normalized growth,"locus YML070W, strain DAK1, stronger effect = lower value",0.944
same,normalized growth,"locus YMR001C, strain CDC5, stronger effect = lower value",0.995
same,normalized growth,"locus YMR205C, strain PFK2 (second series), stronger effect = lower value",0.975
same,normalized growth,"locus YMR277W, strain FCP1, stronger effect = lower value",0.966
same,normalized growth,"locus YNL006W, strain LST8, stronger effect = lower value",0.981
same,normalized growth,"locus YNL020C, strain ARK1, stronger effect = lower value",0.973
same,normalized growth,"locus YNL161W, strain CBK1, stronger effect = lower value",0.985
same,normalized growth,"locus YNL183C, strain NPR1, stronger effect = lower value",1.01
same,normalized growth,"locus YNL207W, strain RIO2, stronger effect = lower value",0.991
same,normalized growth,"locus YNL222W, strain SSU72, stronger effect = lower value",0.988
same,normalized growth,"locus YNL307C, strain MCK1 (second series), stronger effect = lower value",0.99
same,normalized growth,"locus YOL078W, strain AVO1, stronger effect = lower value",0.989
same,normalized growth,"locus YOL136C, strain PFK27, stronger effect = lower value",0.939
same,normalized growth,"locus YOR061W, strain CKA2, stronger effect = lower value",1
same,normalized growth,"locus YOR119C, strain RIO1, stronger effect = lower value",0.993
same,normalized growth,"locus YOR231W, strain MKK1, stronger effect = lower value",0.925
same,normalized growth,"locus YOR329C, strain SCD5, stronger effect = lower value",0.999
same,normalized growth,"locus YPL031C, strain PHO85, stronger effect = lower value",0.977
same,normalized growth,"locus YPL153C, strain RAD53, stronger effect = lower value",0.951
same,normalized growth,"locus YPL204W, strain HRR25, stronger effect = lower value",0.951
same,normalized growth,"locus YPL209C, strain IPL1, stronger effect = lower value",0.991
same,normalized growth,"locus YPL256C, strain CLN2, stronger effect = lower value",0.899
same,normalized growth,"locus YPR025C, strain CCL1, stronger effect = lower value",1
same,normalized growth,"locus YPR106W, strain ISR1, stronger effect = lower value",0.98
same,normalized growth,"locus YPR111W, strain DBF20, stronger effect = lower value",0.955
same,normalized growth,"strain NNK1, stronger effect = lower value",0.98
same,normalized growth,"strain TSCII, stronger effect = lower value",0.983
